Source: PubChem BioAssay (National Center for Advancing Translational Sciences (NCATS))
RE007 growth inh: qHTS Assay for Inhibitors of the HIV-1 protein Vpr. S. pombe RE007 Vpr strain, BacTiter-Glo ATP luminescence, 24 h. Potency, µM (top dose mostly 92.2 µM), inactives show at the highest dose activity change, negative = less growth, most hits filed as inhibitors. 360,000 tested, 0.21% active. AID 651644, 2012; active means well fitted falling curve with a large enough effect; inconclusive means small, poorly fitted or top-dose-only effect; inactive means no such curve, though single readings can be large or run the other way; further: nearly all actives have a fitted effect of over 50% in size
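Fission yeast RE007 carrying one integrated HIV-1 vpr copy, seeded at OD 0.01 in PMG+AL medium with 23 nL pinned compound. Grown 24 h at 30 degrees; viability read by BacTiter-Glo luminescence after 5 min.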
Giardia FBPA inh: qHTS Assay for Inhibitors of Fructose-1,6-bisphosphate Aldolase from Giardia Lamblia. purified Giardia FBPA. Potency, µM (top dose mostly 59.6 µM), for inactives: at the highest dose activity, negative = inhibition, usual class: inhibitors. 290,000 tested, 0.71% active; further: nearly all actives have a fitted effect of over 55% in size
Target sequence (A8B2U2 whole entry, looked up): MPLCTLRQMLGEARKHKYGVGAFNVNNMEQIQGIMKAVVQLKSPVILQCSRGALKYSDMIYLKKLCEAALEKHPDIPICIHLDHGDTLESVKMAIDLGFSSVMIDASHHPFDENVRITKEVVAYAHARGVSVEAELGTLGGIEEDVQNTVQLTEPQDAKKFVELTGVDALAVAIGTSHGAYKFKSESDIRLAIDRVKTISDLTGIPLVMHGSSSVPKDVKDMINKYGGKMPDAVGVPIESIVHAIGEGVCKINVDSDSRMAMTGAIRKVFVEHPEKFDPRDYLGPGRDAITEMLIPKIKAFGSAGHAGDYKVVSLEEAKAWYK
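40 nM FBPA preincubated 10 min at RT with compound (up to 57.5 uM final), then substrate plus GAPDH/TPI/NAD/arsenate coupling and diaphorase/resazurin added. Fluorescence read after 20 min at RT, 525/598 nm.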
AmpC detergent: qHTS Inhibitors of AmpC Beta-Lactamase (assay with detergent); P00811; AmpC hydrolysis of nitrocefin, absorbance 480 nm, 0.01% Triton; Potency, µM (top dose mostly 114 µM), inactives show at the top dose activity change, negative = inhibition, usual class: inhibitors; 370,000 tested, 0.041% active; AID 485294, 2010;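 further: 0% = no-compound wells and -100% = no-enzyme wells; nearly all actives have a fitted effect of over 25% in size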
Target sequence (P00811 whole entry, looked up): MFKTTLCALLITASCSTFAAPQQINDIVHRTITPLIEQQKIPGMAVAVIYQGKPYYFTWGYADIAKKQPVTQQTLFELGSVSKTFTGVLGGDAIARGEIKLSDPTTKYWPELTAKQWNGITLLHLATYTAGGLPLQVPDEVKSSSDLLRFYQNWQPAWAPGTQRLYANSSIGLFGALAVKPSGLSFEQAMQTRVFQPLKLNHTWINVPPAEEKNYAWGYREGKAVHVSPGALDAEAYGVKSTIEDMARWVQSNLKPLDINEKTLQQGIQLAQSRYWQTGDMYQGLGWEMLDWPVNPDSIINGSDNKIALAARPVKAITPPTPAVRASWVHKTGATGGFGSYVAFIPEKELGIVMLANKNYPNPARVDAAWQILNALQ
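20 mM phosphate pH 7.0 + 0.01% (detergent screen) or 0.0001% Triton X-100; 5.3 nM AmpC reagent; cpd preinc 15 min RT; nitrocefin (800 uM stock) to start; A480 q20 s × 4 min; Activity was normalised to no-enzyme and no-compound control wells.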
Sm TGR block: qHTS Assay for the Inhibitors of Schistosoma Mansoni Peroxiredoxins; AID 485364, 2010; 360,000 tested, 3% active; Potency, µM (titrated, usually from 114 µM), for the others: at the highest dose activity change, negative = inhibition, actives largely listed as inhibitors; Schistosoma mansoni thioredoxin glutathione reductase (TGR), Q962Y6; purified TGR, DTNB reduction, TNB absorbance 405 nm; further: nearly all actives have a fitted effect of over 60% in size
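First, TGR (20 nM dispensed) and NADPH were mixed with compound. Second, a 15 min room-temperature incubation followed. Third, further NADPH and then DTNB were added to start the reaction. Finally, TNB absorbance was monitored kinetically.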
AmpC no deterg: qHTS Inhibitors of AmpC Beta-Lactamase (assay without detergent); AmpC nitrocefin hydrolysis, absorbance 480 nm, 0.0001% Triton; 330,000 tested, 0.52% active; AID 485341, 2010; P00811; Potency, µM (highest dose often 57.1 µM), without a hit: at the top dose activity change, negative = inhibition, usual class: inhibitors;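 further: plate controls were no compound for no effect and no enzyme for full effect; nearly all actives have a fitted effect of over 20% in size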
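20 mM phosphate pH 7.0 + 0.01% (detergent screen) or 0.0001% Triton X-100; 5.3 nM AmpC reagent; cpd preinc 15 min RT; nitrocefin (800 uM stock) to start; A480 q20 s × 4 min; Activity was normalised to no-enzyme and no-compound control wells.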
An asterisk follows results filed as active; ? = inconclusive; nt = no result shown; [ ] = another dose, or the depositor's remark. Most compounds without a hit are left out; they make up all but 3.4% or so of the library. Unless noted, the call rests on the fitted dose curve; in most records, active means well fitted curve in the direction sought with a large enough effect; inconclusive means small, poorly fitted or top-dose-only effect, or another doubt; inactive means no such curve, though single readings can be large; an effect the other way counts as inactive or inconclusive. Unless noted, on the % scale 0 is the no-effect control and ±100 the full control effect; potency means the concentration at half of the fitted maximal effect.

SMILES | RE007 growth inh | Giardia FBPA inh | AmpC detergent | Sm TGR block | AmpC no deterg
CCOC(=O)c1cccc(Nc2cc(-c3ccccc3)ncn2)c1 | nt | nt | 4% | -2% | nt
CC1=CC(c2ccc(Cl)cc2)n2nc(NS(=O)(=O)c3ccc(C)cc3)nc2N1 (stereo not given) | -16% | -7% | 2% | 32µM* | -29%
COc1ccccc1-c1cc(=O)c2cc(O)ccc2o1 | nt | 0% | nt | nt | nt
CC(=O)c1ccc(OCC(=O)OCc2cc(-c3ccco3)on2)cc1 | -28% | nt | -2% | 50µM* | -31%
CC(C)N1CCC(N2CCN(Cc3ccc(-c4ccc(Cl)cc4)o3)CC2CCO)CC1 (stereo not given) | 4% | 3% | 4% | 13µM* | 44%
COc1ccc(-c2cc(OC(=O)c3cccc(C)c3)c3c(C)oc(C)c3c(=O)c2)cc1 | nt | nt | 5% | 13µM* | nt
CCOC(=O)Oc1ccc(/C=C2\N=C(C)OC2=O)cc1 | 7% | 4% | 0% | 13µM* | -12%
CNC(=O)c1csc(-c2cccs2)n1 | -10% | 1% | ? | 9% | -1%
Oc1ccc(/C=N/Nc2ccc3ccccc3c2)c(O)c1 | 7% | -17% | -10% | 45µM* | -45%
COc1ccc(C[C@H]2CN3C(=NC[C@@H]3Cc3ccccc3)N2CCNC(=O)CCC2CCCCC2)cc1 | 1% | 2% | 0% | -10% | 110%
O=C(/C=C/c1ccco1)N1CCN(c2ccccc2)CC1 | 2% | -6% | ? | 11µM* | -18%
CN(C(=S)NC(=O)c1ccc(Cl)cc1)C1CCCCC1 | 10% | 18% | ? | 79µM* | -34%
CC(=O)N1CCc2cc(C(=O)CN3CCCCC3)ccc21 | 1% | 0% | -7% | ? | 41%
CCN(CC)c1nc(NNC(=O)c2ccccc2)nc(N(CC)CC)n1 | 5% | nt | nt | nt | nt
O=C1CC(C(=O)Nc2ccc(Cl)c(Cl)c2)S/C(=N\N=C\c2ccco2)N1 (stereo not given) | 8% | 3% | 3% | 0% | -25%
COc1ccc(NC(=O)/C(Cl)=C(/Cl)S(=O)Cc2ccccc2)cn1 (stereo not given) | 45µM* | -1% | -6% | 0.32µM* | -7%
Cc1ccc(CNC(=O)c2ccccc2NS(C)(=O)=O)cc1 | 13% | -11% | -17% | 5% | -9%
Nn1cnnc1N/N=C\c1ccc(-c2ccccc2[N+](=O)[O-])o1 | -9% | 1.8µM* | -11% | -18% | -21%
COC(=O)c1[nH]c2ccc(F)cc2c1NC(=O)CCN1CCN(Cc2ccc3c(c2)OCO3)CC1 | -2% | 3% | -18% | -26% | 67%
CCCS(=O)(=O)c1c(S(=O)(=O)CCC)c2c3ccccc3ccn2c1C(=O)OC | -7% | -3% | -3% | ? | 162%
NC(=O)c1nsc(C(=O)N(c2ccccc2)C(C(=O)NC2CCCCC2)c2ccc(O)cc2)c1N (stereo not given) | -10% | 7% | 3% | ? | -34%
CCN(CC)C(=O)[C@H]1CC(CC(=O)NC/C=C(\C)CCC=C(C)C)C(=O)N2CCc3c([nH]c4ccc(OC)cc34)[C@]12C (stereo not given in full) | -9% | nt | nt | nt | 203%
O=C(c1ccncc1)N1CCC2(CC1)CCN(c1ccncc1)CC2 | nt | 1% | nt | nt | nt
O=C(CC1C(=O)NCCN1Cc1ccc(-c2ccccc2)cc1)NC1CCC1 (stereo not given) | 6% | -11% | -7% | ? | 120%
Cc1cnc(C)c(N2CCN(Cc3cn(C)nc3-c3cccc(Cl)c3)CC2)n1 | -2% | 2% | 4% | ? | 186%
SMILES | RE007 growth inh | Giardia FBPA inh | AmpC detergent | Sm TGR block | AmpC no deterg
CC(C)C1N=C(c2ccc3c(c2)OCO3)CC(c2ccccc2O)N1 (stereo not given) | ? | -10% | -13% | -30% | -43%
CN(Cc1cccnc1)Cc1c(C(=O)N2CCc3ccccc3C2)nc2ccc(Cl)cn12 | -10% | -11% | 4% | 32µM* | 67%
O=S(=O)(c1ccccc1)N1CCC[C@@]2(CCN(c3ncccn3)C2)C1 | nt | 1% | nt | nt | nt
Nc1nc(=S)c2ncn([C@@H]3O[C@H](CO)[C@@H](O)[C@H]3O)c2[nH]1 | -7%[18.4 µM] | nt | -13% | 0% | -11%
CC[N+]1(C)[C@@H]2CC[C@H]1CC(OC(=O)[C@H]1CCC(C(=O)OC3C[C@H]4CC[C@@H](C3)[N+]4(C)CC)(c3ccccc3)c3ccccc31)C2 (stereo not given in full) | -16%[18.4 µM] | nt | ? | 50µM* | 21%
CCOC(=O)c1cccnc1SC(CC)C(=O)NCc1ccco1 (stereo not given) | 2% | -1% | 2% | -17% | -12%
Cc1ccc(CC2CC(=O)N(Cc3ccco3)C2=O)cc1 (stereo not given) | -17% | -4% | -13% | 13µM* | -19%
CS(=O)(=O)c1cc([N+](=O)[O-])c(Sc2nc3ccccc3[nH]2)c([N+](=O)[O-])c1 | 0% | ? | ? | 1.4µM* | 22µM*
COc1ccccc1C(C#N)N1N=C(C)CC1c1ccccc1 (stereo not given) | 1% | -7% | 2% | 3% | -15%
CCOC(=O)N(C)c1c(CC)nc2c(OCc3ccc(Cl)cc3)cccn12 | -24% | nt | nt | nt | nt
O=C(O)CCn1cc(C=C2C(=O)NC(=S)NC2=O)c(-c2cc3ccccc3oc2=O)n1 | -8% | ? | 4% | 10µM* | -19%
Cc1cc(=S)cc(C)n1CCCn1ccnc1 | -17% | ? | ? | 11µM* | -6%
CCOc1ccc(N2CC(c3nc4ccccc4n3CC(C)C)CC2=O)cc1 (stereo not given) | nt | nt | 16% | 1% | nt
CC(=O)N1CCc2c(sc3c2c(=O)n(-c2ccccc2)c(=O)n3CC(=O)Nc2ccccc2C)C1 | nt | nt | -3% | -4% | nt
Cn1c(NC(=O)/C=C/c2ccco2)cc(=O)n(C)c1=O | -4% | -28% | -20% | 28µM* | -42%
Cc1oc(-c2ccc(F)cc2)nc1CN(Cc1ccccn1)CC1CCCO1 (stereo not given) | -13% | ? | 6% | 40µM* | 70%
CS(=O)(=O)c1ccc2nc(NC(=O)Nc3ccc(Cl)c(Cl)c3)sc2c1 | 0% | -4% | 1% | 4% | -13%
Cc1ccc(C)c(-n2c(CNC(=O)c3ccco3)nnc2SCC(=O)N2CCc3ccccc32)c1 | -19% | 0% | 5% | 4% | 1%
CC(/C=N/n1c(-c2cccnc2)n[nH]c1=S)=C\c1ccco1 | -16% | -4% | -6% | 40µM* | -39%
